Rows were chosen to be rich in hits. Some 3.5% of all compounds tested hit in one or more screens of this group.
Anthrax LF inh2: Bacillus anthracis LF protease inhibitors, primary screen, biochemical, multiplex microsphere, MLPCN library; inhibition, % at 10 µM; Lethal factor (Bacillus anthracis), P15917; multiplex microsphere protease cleavage assay; actives 0.12% (n = 360,000); AID 588501, 2011; further: plate controls were buffer without enzyme for full effect and enzyme alone for no effect
Target sequence (P15917 whole entry, looked up): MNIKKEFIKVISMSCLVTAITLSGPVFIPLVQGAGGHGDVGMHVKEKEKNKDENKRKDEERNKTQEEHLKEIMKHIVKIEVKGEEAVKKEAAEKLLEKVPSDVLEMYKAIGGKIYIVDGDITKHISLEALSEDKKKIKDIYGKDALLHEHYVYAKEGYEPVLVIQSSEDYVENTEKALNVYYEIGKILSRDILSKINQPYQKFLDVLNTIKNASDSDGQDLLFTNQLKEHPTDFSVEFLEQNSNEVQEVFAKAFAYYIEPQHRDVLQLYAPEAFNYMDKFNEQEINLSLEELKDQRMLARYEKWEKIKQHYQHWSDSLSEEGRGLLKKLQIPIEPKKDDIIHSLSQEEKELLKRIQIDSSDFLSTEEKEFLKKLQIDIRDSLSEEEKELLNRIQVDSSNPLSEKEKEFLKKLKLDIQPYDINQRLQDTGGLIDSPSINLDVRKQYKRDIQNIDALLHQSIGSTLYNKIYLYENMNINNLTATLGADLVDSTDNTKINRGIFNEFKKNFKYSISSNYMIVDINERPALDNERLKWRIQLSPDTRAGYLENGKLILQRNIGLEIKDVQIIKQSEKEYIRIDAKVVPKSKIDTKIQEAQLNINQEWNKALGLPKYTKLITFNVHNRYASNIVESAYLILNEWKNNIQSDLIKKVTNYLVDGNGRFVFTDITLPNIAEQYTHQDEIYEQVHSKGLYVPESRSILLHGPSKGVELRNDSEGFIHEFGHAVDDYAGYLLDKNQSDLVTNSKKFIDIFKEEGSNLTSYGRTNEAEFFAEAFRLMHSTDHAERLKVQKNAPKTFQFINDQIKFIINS
Autofluor counter: compound fluorescence in toxin protease inhibitor counterscreen; compound autofluorescence counterscreen, microsphere flow cytometry; active compounds read high; fluorescence intensity (no concentration beside the values); actives 3.1% (n = 360,000); AID 624483; in the data active means fluorescence intensity above about 16000; inconclusive means no clear call, values can overlap the other calls
BoNT-F LC inh: BoNT/F light chain protease inhibitors, primary screen, biochemical, flow cytometry, MLPCN library | inhibition, % at 10 µM | Botulinum neurotoxin type F light chain protease (Clostridium botulinum) | Multiplex microsphere protease cleavage assay | actives 0.22% (n = 360,000) | AID 588497, 2011; in the data active means inhibition above about 35%, passing the limit was not always enough; inconclusive means no clear call, values can overlap the other calls; further: plate controls were buffer without enzyme for full effect and enzyme alone for no effect
BoNT A protease: BoNT/A light chain protease inhibitors, primary screen, biochemical, flow cytometry, MLPCN library | actives 0.17% (n = 360,000) | Botulinum neurotoxin type A light chain protease (Clostridium botulinum A str. ATCC 3502) | inhibition, % at 10 µM | AID 588499, 2011 | multiplex microsphere protease substrate cleavage; further: plate controls were buffer without enzyme for full effect and enzyme alone for no effect
Starred values were filed as active, the others as inactive; ? = inconclusive. Unless noted, no stated cut-off is given here; in the data, active means inhibition above about 30%; inconclusive means no clear call, values can overlap the other calls; inactive means below that.

SMILES	Anthrax LF inh2	Autofluor counter	BoNT-F LC inh	BoNT A protease
COc1ccc(C(C)(C)C)cc1NC(=O)COC(=O)C1=NNC(=O)CC1	-6	7890	-1	-2
O=C(NCc1ccccc1Cl)C1CCCN1S(=O)(=O)c1ccccc1F (configuration not stated)	-1	4411	7	1
Cc1cccnc1NC(=O)Nc1cccs1	-6	22281*	-3	?
Nc1nonc1C(=O)NCCN=Cc1ccccc1O	2	3188	0	-1
CCOC(=O)C(=O)Nc1ccccc1C(=O)NC(C)C	-1	22964*	0	0
O=C(Nc1ccc(Cl)c(C(F)(F)F)c1)C1CCCN(S(=O)(=O)c2cnc[nH]2)C1 (configuration not stated)	-3	20180*	-4	-1
Cc1ccc(S(=O)(=O)NC2(C(=O)O)CCCCC2)cc1	-1	23381*	-2	-2
O=C(Nc1cccc(Cl)c1)C1=Cc2cc(Cl)ccc2OC1	4	2687	3	0
O=C(c1ccc2c(=O)n3c(nc2c1)CCCCC3)N1CCN(C(c2ccccc2)c2ccccc2)CC1	4	23040*	-1	0
Cc1c(C(=O)NCc2ccccn2)sc2nc(-c3ccc(F)cc3)cn12	-8	19364*	1	1
Cc1cc(Br)ccc1OCCCCNCCO	-1	21727*	-9	-7
O=C(CCNC(=O)c1ccc(Br)o1)NCc1ccccc1Cl	1	9771	2	1
O=Cc1cccn1Cc1ccc(Cl)cc1Cl	-2	23592*	-3	0
CCOc1ccc(NC(=S)/C(=C(\[O-])c2ccc(C)c([N+](=O)[O-])c2)[n+]2ccccc2)cc1	-9	4794	-34	9
CCN(Cc1nc2cc(Cl)ccc2c(=O)[nH]1)C(=O)c1cc(C2CC2)nn1-c1ccccc1	-3	5617	2	2
CN1CCCC1CCNC1C2CC3CC(C2)CC1C3 (configuration not stated)	-4	16148*	-3	0
Cn1c(SCc2cccc(Cl)c2)nc(C(F)(F)F)cc1=O	-6	18749*	3	2
O=C(NCc1cccs1)c1ccccc1C(=O)NCc1cccs1	1	23472*	-5	?
O=C(NCC1COc2ccccc2O1)c1ccc(Br)s1 (configuration not stated)	-9	3930	16	2
C=CCn1c(SCC(=O)N(CC)CC)nc(O)cc1=O	-2	23021*	-1	?
COC(=O)C1C2C=CC3(CN(Cc4ccco4)C(=O)C13)O2 (configuration not stated)	0	5953	-8	0
Cc1noc(C)c1S(=O)(=O)Nc1ccc2c(c1)C(=O)N([C@H](C)CO)C[C@H](C)[C@@H](CN(C)Cc1ccc(C(=O)O)cc1)O2	2	3121	0	0
COc1cccc(N/C(SC)=C(/C#N)C(N)=O)c1	-4	23601*	-2	-2
COc1ccc2c(c1)[nH]c1c(=O)n(CC3CCCO3)cnc12 (configuration not stated)	-2	17272*	-2	-2
CCCCC(=O)Nc1cccc(NC(=O)c2ccccc2Br)c1	-2	20490*	1	0
SMILES	Anthrax LF inh2	Autofluor counter	BoNT-F LC inh	BoNT A protease
CN1CCN(c2ccc(NC(=O)CSc3nnnn3-c3ccccc3F)cc2)CC1	-2	4151	-14	4
O=P(Nc1c(Cl)cccc1Cl)(c1ccccc1)c1nc2c(s1)CCCC2 (configuration not stated)	-9	23723*	-3	-3
N#Cc1cc2c(nc1SCC(=O)Nc1ccc(Cl)cc1)C1CCN2CC1	-5	10124	2	0
O=S(=O)(c1ccccc1)c1nc(-c2ccco2)oc1NCCCN1CCOCC1	-2	4174	16	1
CC(=O)NC(Cc1ccccc1)C(=O)Oc1ccc2ccccc2c1 (configuration not stated)	-4	3036	-2	0
CCCOc1ccc(C2C(=O)N(C3CCCCC3)CC(=O)N2CCC)cc1OC (configuration not stated)	1	20044*	2	0
CSc1nc(N(C)CCO)c2sc3nc(-c4ccco4)c4c(c3c2n1)CCC4	-2	22092*	-1	?
CC1CCCC(C(=O)O)N1C(=O)CCSC(=O)c1ccccc1 (configuration not stated)	-3	22094*	3	2
O=C(Cn1cc(COc2ccc(Br)cc2[N+](=O)[O-])nn1)c1ccc(O)cc1	0	3733	-4	0
CCCn1c(=O)c2ccccc2n2c(SCC(=O)NCc3cccs3)nnc12	5	3805	34	2
CC(C)c1ccc(NS(=O)(=O)c2ccc(N3C(=O)CCC3=O)cc2)cc1	4	4555	-2	0
Nc1c(C(=O)NC23CC4CC(CC(C4)C2)C3)sc2nc3c(c(C(F)(F)F)c12)CCC3	-2	24363*	-3	?
COc1cccc(NC(=O)CN(C)C(=O)c2ccc3ccccc3c2)c1	0	23982*	-5	-2
O=C(NNC(=O)c1ccco1)c1ccc(NS(=O)(=O)c2cccs2)cc1	2	5621	2	1
CCn1c(=O)cc(SCC(=O)NCCCN2CCN(c3ccccc3F)CC2)c2ccccc21	-2	20693*	-1	-1
COc1ccc(NC(=O)CNC(c2ccccc2)c2ccccc2)cc1Cl	4	4121	-24	-3
CCC(Sc1ncccc1C(=O)OC(C)C)C(=O)N1CCOCC1 (configuration not stated)	-10	22945*	-2	?
COc1ccc(S(=O)(=O)N2CCN(C(=O)COc3ccccc3)CC2)cc1	2	3395	-1	-1
COc1cccc(N(CC(=O)N2CCCC2)S(C)(=O)=O)c1	-13	3824	?	-5
Cc1cc(C(=O)COC(=O)C2=NNC(=O)CC2)c(C)n1-c1cccc(C(F)(F)F)c1	-11	17667*	5	6
CC(C)(C)c1ccc(C(=O)N2CCCC2c2cccs2)cc1 (configuration not stated)	1	5984	-5	0
Cc1ccc(CSc2nnc(CC(=O)Nc3ccc(C)cc3)n2C)cc1	-1	19547*	3	2
Cc1ccc(S(=O)(=O)Nc2ccccc2F)cc1C(=O)NCCCN1CCCC1=O	-2	22774*	-1	-1
CCOC(=O)c1c(NC(=O)COC(=O)c2cccc([N+](=O)[O-])c2)sc(C(=O)N(C)C)c1C	1	3990	-4	0
COc1ccc(S(=O)(=O)N[C@@H](CSCc2ccccc2)C(=O)O)cc1	-2	5319	-2	1
Cc1ccc(-c2noc(CCC(=O)NCC3CCCO3)n2)cc1 (configuration not stated)	-1	23346*	-1	0
O=C(COc1ccccc1Cl)N1CCN(c2ncccn2)CC1	1	22968*	-3	-2
O=C(/C=C/c1ccccc1)OCCN1C(=O)c2ccccc2C1=O	-7	3735	-26	-3
COc1ccc(C2C(C(=O)OCC(=O)N3CCCCC3)CCC(=O)N2c2ccc(OC)cc2)cc1 (configuration not stated)	-2	3925	-7	1
